Results taken from PubChem BioAssay (NCATS).
Inconclusive results are not listed. Active and inactive are the calls of the source. Calls follow the shape of the dose curve; as a rule, active = well fitted cell-killing curve with a large enough effect; inconclusive = small, poorly fitted or top-dose-only effect, or effect the other way; inactive = flat fitted curve, though single readings scatter.

How the values were obtained:
Experiment in all cases: Primary qHTS to identify gynecologic anti-cancer compounds using libraries of approved drugs and bioactive compounds (AID 1345084); also: nearly all actives have a fitted effect of over 55% in size
C33A = conditions: Gynecologic cancer cell panel viability, ATPlite luminescence, 48 h; series mostly up to 57.5 µM
Method in brief: (§1)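 48 h compound exposure at 37 C, 5% CO2; five-point qHTS. ATPlite luminescence readout of cell ATP.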

CAOV3 = conditions: Gynecologic cancer cell panel viability, ATPlite luminescence, 48 h; series mostly up to 57.5 µM
Method in brief: as §1

CASKI = conditions: Gynecologic cancer cell panel viability, ATPlite luminescence, 48 h; series mostly up to 57.5 µM
Method in brief: as §1

Es-2 = conditions: Gynecologic cancer cell panel viability, ATPlite luminescence, 48 h; series mostly up to 57.5 µM
Method in brief: as §1

HeLa = conditions: Gynecologic cancer cell panel viability, ATPlite luminescence, 48 h; series mostly up to 57.5 µM
Method in brief: as §1

Hek293T = conditions: Gynecologic cancer cell panel viability, ATPlite luminescence, 48 h, control line for the selectivity index; series mostly up to 57.5 µM
Method in brief: as §1

JEG-3 = conditions: Gynecologic cancer cell panel viability, ATPlite luminescence, 48 h; series mostly up to 57.5 µM
Method in brief: as §1

OV90 = conditions: Gynecologic cancer cell panel viability, ATPlite luminescence, 48 h; series mostly up to 57.5 µM
Method in brief: as §1

PA-1 = conditions: Gynecologic cancer cell panel viability, ATPlite luminescence, 48 h; series mostly up to 57.5 µM
Method in brief: as §1

SKOV3 = conditions: Gynecologic cancer cell panel viability, ATPlite luminescence, 48 h; series mostly up to 57.5 µM
Method in brief: as §1

Tov-21-G = conditions: Gynecologic cancer cell panel viability, ATPlite luminescence, 48 h; series mostly up to 57.5 µM
Method in brief: as §1

Tov112D = conditions: Gynecologic cancer cell panel viability, ATPlite luminescence, 48 h; series mostly up to 57.5 µM
Method in brief: as §1
% is scaled to controls: 0 for no effect and ±100 for the full control effect.

CC1=CC(=O)CC(C)(C)C1/C=C/C(C)OC1OC(COC2OCC(O)C(O)C2O)C(O)C(O)C1O (stereo not drawn)
inactive: Potency (C33A) | Potency (CAOV3) | outcome (CASKI) | Potency (Es-2) | Potency (HeLa) | Potency (Hek293T) | Potency (JEG-3) | Potency (OV90) | Potency (PA-1) | Potency (SKOV3) | Potency (Tov-21-G) | Potency (Tov112D)

O=C(O)CCc1cccc(O)c1O[C@@H]1O[C@H](CO)[C@@H](O)[C@H](O)[C@H]1O
inactive: Potency (C33A) | Potency (CAOV3) | outcome (CASKI) | Potency (Es-2) | Potency (HeLa) | Potency (Hek293T) | Potency (JEG-3) | Potency (OV90) | Potency (PA-1) | Potency (SKOV3) | Potency (Tov-21-G) | Potency (Tov112D)

COc1cccc(OC)c1-c1nc(C(=O)N[C@@H](CC(C)C)C(=O)O)cn1-c1ccnc2cc(Cl)ccc12
inactive: Potency (C33A) | Potency (CAOV3) | outcome (CASKI) | Potency (Es-2) | Potency (HeLa) | Potency (Hek293T) | Potency (JEG-3) | Potency (OV90) | Potency (PA-1) | Potency (SKOV3) | Potency (Tov-21-G) | Potency (Tov112D)

CC1CCC2(C)CCC3(C)C(=CCC4C5(C)CCC(O)C(C)(C(=O)O)C5CCC43C)C2C1C (stereo not drawn)
inactive: Potency (C33A) | Potency (CAOV3) | outcome (CASKI) | Potency (Es-2) | Potency (HeLa) | Potency (Hek293T) | Potency (JEG-3) | Potency (OV90) | Potency (PA-1) | Potency (SKOV3) | Potency (Tov-21-G) | Potency (Tov112D)

COC(=O)C1=CO[C@@H](O[C@@H]2O[C@H](CO)[C@@H](O)[C@H](O)[C@H]2O)[C@@H]2[C@@H](C(=O)O)CC[C@H]12
inactive: Potency (C33A) | Potency (CAOV3) | outcome (CASKI) | Potency (Es-2) | Potency (HeLa) | Potency (Hek293T) | Potency (JEG-3) | Potency (OV90) | Potency (PA-1) | Potency (SKOV3) | Potency (Tov-21-G) | Potency (Tov112D)

O=C(O)c1cccc(C(=O)CCC2OC(n3cnc4c(=O)[nH]cnc43)C(O)C2O)c1 (stereo not drawn)
inactive: Potency (C33A) | Potency (CAOV3) | outcome (CASKI) | Potency (Es-2) | Potency (HeLa) | Potency (Hek293T) | Potency (JEG-3) | Potency (OV90) | Potency (PA-1) | Potency (SKOV3) | Potency (Tov-21-G) | Potency (Tov112D)

O=C1OC(c2ccc(O)cc2)C(O)=C1Cc1ccccc1 (stereo not drawn)
inactive: Potency (C33A) | Potency (CAOV3) | outcome (CASKI) | Potency (Es-2) | Potency (HeLa) | Potency (Hek293T) | Potency (JEG-3) | Potency (OV90) | Potency (PA-1) | Potency (SKOV3) | Potency (Tov-21-G) | Potency (Tov112D)

C/C=C/C=C/C=C/C(=O)N(C)C(C(=O)NC(C)C(=O)N1CCCC1C(N)=O)C(C)C (stereo not drawn)
inactive: Potency (C33A) | Potency (CAOV3) | outcome (CASKI) | Potency (Es-2) | Potency (HeLa) | Potency (Hek293T) | Potency (JEG-3) | Potency (OV90) | Potency (PA-1) | Potency (SKOV3) | Potency (Tov-21-G) | Potency (Tov112D)

COc1ccnc2[nH]cc(C(=O)C(=O)N3CCN(C(=O)c4ccccc4)CC3C)c12 (stereo not drawn)
inactive: Potency (C33A) | Potency (CAOV3) | outcome (CASKI) | Potency (Es-2) | Potency (HeLa) | Potency (Hek293T) | Potency (JEG-3) | Potency (OV90) | Potency (PA-1) | Potency (SKOV3) | Potency (Tov-21-G) | Potency (Tov112D)

NCCCCN(Cc1nc2ccccc2[nH]1)[C@H]1CCCc2cccnc21
inactive: Potency (C33A) | Potency (CAOV3) | outcome (CASKI) | Potency (Es-2) | Potency (HeLa) | Potency (Hek293T) | Potency (JEG-3) | Potency (OV90) | Potency (PA-1) | Potency (SKOV3) | Potency (Tov-21-G) | Potency (Tov112D)

CC(=O)O[C@H]1C[C@@]2(C)[C@@H](CC[C@H]3[C@@]4(C)C=CC(=O)[C@@H](C)[C@@H]4[C@H](OC(C)=O)C(=O)[C@@]32C)/C1=C(\CCC=C(C)C)C(=O)O
inactive: Potency (C33A) | Potency (CAOV3) | outcome (CASKI) | Potency (Es-2) | Potency (HeLa) | Potency (Hek293T) | Potency (JEG-3) | Potency (OV90) | Potency (PA-1) | Potency (SKOV3) | Potency (Tov-21-G) | Potency (Tov112D)

C/C=C1/[C@H](O[C@@H]2O[C@H](CO)[C@@H](O)[C@H](O)[C@H]2O)OC=C(C(=O)OC)[C@H]1CC(=O)OCCc1ccc(OC(=O)C[C@@H]2C(C(=O)OC)=CO[C@@H](O[C@@H]3O[C@H](CO)[C@@H](O)[C@H](O)[C@H]3O)/C2=C/C)cc1
inactive: activity change, negative = cytotoxicity (C33A) 3.14% [at 11.6 µM] | activity change, negative = cytotoxicity (CAOV3) 14% [at 11.6 µM] | activity change, negative = cytotoxicity (CASKI) 4.82% [at 11.6 µM] | activity change, negative = cytotoxicity (Es-2) 6.86% [at 11.6 µM] | activity change, negative = cytotoxicity (HeLa) 18.2% [at 11.6 µM] | activity change, negative = cytotoxicity (Hek293T) 5.22% [at 11.6 µM] | activity change, negative = cytotoxicity (JEG-3) 15.1% [at 11.6 µM] | activity change, negative = cytotoxicity (OV90) 7.47% [at 11.6 µM] | activity change, negative = cytotoxicity (PA-1) 1.32% [at 11.6 µM] | activity change, negative = cytotoxicity (SKOV3) 0% [at 11.6 µM] | activity change, negative = cytotoxicity (Tov-21-G) 4.28% [at 11.6 µM] | activity change, negative = cytotoxicity (Tov112D) 11.9% [at 11.6 µM]

Cc1cc(OCCN2CCOCC2)nn1-c1ccc2ccccc2c1
inactive: Potency (C33A) | Potency (CAOV3) | outcome (CASKI) | Potency (Es-2) | Potency (HeLa) | Potency (Hek293T) | Potency (JEG-3) | Potency (OV90) | Potency (PA-1) | Potency (SKOV3) | Potency (Tov-21-G) | Potency (Tov112D)

O=C(OC[C@H]1O[C@@H](Oc2ccccc2CO)[C@H](O)[C@@H](O)[C@@H]1O)c1ccccc1
inactive: Potency (C33A) | Potency (CAOV3) | outcome (CASKI) | Potency (Es-2) | Potency (HeLa) | Potency (Hek293T) | Potency (JEG-3) | Potency (OV90) | Potency (PA-1) | Potency (SKOV3) | Potency (Tov-21-G) | Potency (Tov112D)
